# Screens from PubChem BioAssay.
# The list is not random: actives were taken first. Their share in the collection is about 2.1%.
# Abeta rescue: restores growth of yeast expressing A-beta42 peptide. yeast expressing A-beta42, growth rescue, OD600, 48 h; response scale: 0% DMSO, 100% iron-clioquinol control. Potency, µM (top dose mostly 46.1 µM), hits mostly activators. 410,000 compounds, 0.063% hits. AID 1347071; also: nearly all actives have a fitted effect of over 55% in size
#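 Yeast A-beta toxicity model in growth medium with pinned compounds, 48 h at 30 C; growth read as absorbance at 600 nm. Normalized to FeCl3/clioquinol equimolar mix (positive) and DMSO (negative).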
# TDP43 rescue: rescues yeast growth from TDP-43 toxicity; AID 652104; TDP-43 expressing yeast growth rescue, BacTiter-Glo, 24 h; Potency, µM (titrated, usually from 46.1 µM), without a hit: top-dose growth rescue (activation), most hits filed as activators; 410,000 compounds, 1.8% hits; also: % of control where 0% means no effect; nearly all actives have a fitted effect of over 50% in size
#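 Readout is BacTiter-Glo luminescence of cell growth, so inhibitors register as activators. TDP-43-expressing yeast at OD600=0.02 in galactose medium, after raffinose pregrowth to mid-log, were incubated with compound for 24 hr at 30 deg C.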
# aSyn yeast inh: inhibitors of alpha-synuclein toxicity in yeast; Yeast expressing alpha-synuclein, growth rescue, BacTiter-Glo, 24 h; Potency, µM (series often up to 46.1 µM), inactives show top-dose growth rescue (activation), hits mostly activators; 370,000 compounds, 0.14% hits; AID 652106; also: % of control where 0% means no effect; nearly all actives have a fitted effect of over 65% in size
#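 Rescue of yeast growth: cells expressing toxic alpha-synuclein, induced in galactose at OD600 0.02, incubated with compound 24 h at 30 C. ATP luminescence quantified growth; inhibitors of toxicity appear as activators.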
# FUS suppressor: FUS proteinopathy suppression in yeast; S. cerevisiae FUS-expressing, growth rescue, OD600, 24 h; 390,000 compounds, 0.24% hits; Potency, µM (highest dose often 76.6 µM), most hits filed as activators; AID 1347120;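 also: plate controls were DMSO vehicle for no effect and reference control for full effect; nearly all actives have a fitted effect of over 55% in size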
#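 Compound concentration series was pinned onto galactose-induced FUS-expressing yeast seeded at OD 0.005. Plates sat 24hr at 30C; absorbance at 600 nm gave growth. DMSO served as background control.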
# The depositor's hits bear a star; i = inactive; ? = inconclusive; / = no result given; ! = not active in a repeat; [ ] = remark or other dose. Calls follow the shape of the dose curve; as a rule, active = well fitted curve in the direction sought with a large enough effect; inconclusive = small, poorly fitted or top-dose-only effect, or another doubt; inactive = no such curve, though single readings can be large; an effect the other way counts as inactive or inconclusive. Potency is read from the fitted curve at half-maximal effect.
SMILES,Abeta rescue,TDP43 rescue,aSyn yeast inh,FUS suppressor
Nc1ccc2c(c1)nnn2-c1ccccc1,i,-27%,2%,i
Cc1ccc(-n2ncc(C(=O)NCCN3CCN(C)CC3)c2C2CCN(C(=O)OC(C)(C)C)CC2)cc1,i,6%,/,?
O=C(N/N=C/c1ccc2c(c1)OCO2)/C(=C/c1ccc2c(c1)OCO2)NC(=O)c1ccccc1,i,-2%,2%,/
CCCCNc1c(-c2ccc(SC(C)CC)cc2)nc2cnccn12 (configuration not stated),i,-93%,-71%,10µM*
Cc1nc(N2CCN(c3ccccc3)CC2)nc2c1C(=O)CC(C)C2 (configuration not stated),i,?,4%,i
COC(=O)Cn1ccc2cc(S(=O)(=O)N3CCCCCC3)ccc21,i,16µM*!,11%,i
COc1ccc(NC(=O)N2c3ccccc3CC2C)cc1OC (configuration not stated),i,13µM*,/,i
CCCNC(=S)Nc1ccc2nc(-c3ccccn3)c(-c3ccccn3)nc2c1,i,?,0%,/
COc1ccc(S(=O)(=O)N(C)C[C@H]2Oc3ccc(NS(=O)(=O)c4ccccc4)cc3C(=O)N([C@H](C)CO)C[C@@H]2C)cc1,i,4%,0%,18µM*
COC(=O)c1ccc(NC(=O)CNS(=O)(=O)c2cccs2)cc1,i,-29%,13%,i
COC(=O)CS(=O)(=O)c1nnc([C@H](Cc2ccccc2)NC(=O)OC(C)(C)C)o1,i,35µM*,-21%,/
Cc1noc(C)c1S(=O)(=O)Nc1ccccc1OC(F)(F)F,i,4%,1%,i
COc1ccccc1CCNC(=O)C1CCC(=O)N(Cc2ccccc2OC)C1 (configuration not stated),i,1%,-2%,i
CN1C=C(C(F)(F)F)C=C/C1=C(\C#N)c1nnc2n1CCCCC2,i,-14%,5%,i
Cc1ccc(SCc2nc(-c3cccnc3)no2)cc1,i,18µM*,5%,i
COC(=O)c1ccc2[nH]c(C3(O)CCCCC3)c(C)c2c1,i,18µM*,-12%,i
CCc1cccc(Nc2ncnc3onc(-c4ccc(F)cc4)c23)c1,i,?,/,i
CCCCOC(=O)COc1ccc(Cl)cc1Cl,i,23%,4%,?
O=C1CN(c2ccccc2)C(=O)N1,i,-9%,-1%,i
COc1ccc(NC(=O)CCn2c(=O)c3cccn3c3ccccc32)cc1,i,5%,-2%,i
Cc1ccc(Oc2ccc(NC(=O)CCC(=O)OCC(=O)c3cccs3)cc2)cc1C,i,18%,-11%,/
CCc1ccccc1N1CC(c2nc3ccccc3n2CCOc2ccc(Cl)c(C)c2)CC1=O (configuration not stated),i,-11%,/,25µM*
COc1ccc(OC)c(NC(=O)c2cc3n(n2)C(C(F)(F)F)CC(c2ccc4c(c2)OCO4)N3)c1 (configuration not stated),i,-23%,19%,i
O=C(c1cc(-c2ccc(O)cc2)on1)N1CCN(c2ccccc2)CC1,i,10µM*,10%,i
Cc1cc(C)cc(NC(=S)NCc2ccc3[nH]c4c(c3c2)CCCC4)c1,?,20%,5%,?
SMILES,Abeta rescue,TDP43 rescue,aSyn yeast inh,FUS suppressor
N#CC1=C(N2CCCCC2)c2cc3c(n2C1=O)CCCC3,i,14µM*,4%,i
COc1ccccc1C(=O)NCCSc1c(C)[nH]c2ccccc12,?,32µM*,/,i
COc1ccc(C(=S)N2CCOCC2)cc1OC(=O)c1ccc([N+](=O)[O-])cc1[N+](=O)[O-],i,22µM*,7%,i
COc1ccc(-c2ccc3c(N)c(C(=O)NCc4ccc(C)cc4)sc3n2)cc1,i,3%,/,i
CNc1nc2sc3c(c2c(=O)n1C)CC(C)(C)SC3,i,13µM*,4%,i
CC(C)Cc1ccc(C(=O)NCc2ccc3c(c2)OCO3)o1,i,14µM*,-3%,i
CC1(C(=O)NS(=O)(=O)c2ccc(Cl)cc2)CCN1C(=O)Cc1cccc2ccccc12 (configuration not stated),i,3%,0%,i
CCCC(CC)Sc1nc2c([nH]1)c(=S)n(C)c(=O)n2C (configuration not stated),i,35µM*,7%,/
CC(C)Cn1c(N)c(C(=O)COC(=O)c2ccc(Cl)cc2)c(=O)n(C)c1=O,i,/,14%,i
COc1ccc(NC(=O)CN(C)C(=O)c2ccc(N3CCCCC3)c([N+](=O)[O-])c2)cc1,i,?,11%,i
CCOC(=O)C1CCN(C(=O)c2cc3c(-c4ccc(OC)c(OC)c4)nn(C)c3s2)CC1,i,14µM*,-12%,i
CCOC(=O)N/N=C/c1cn(CCCOc2ccccc2)c2ccccc12,i,11µM*,9%,i
COCCCNC(=S)N1CCN(c2nc(-c3ccc(Cl)cc3)cs2)CC1,?,13µM*,-18%,i
C#CCNC(=O)C1=C[C@@H](c2csc3ccccc23)C[C@@H](OCc2ccc(CO)cc2)O1,i,25µM*,8%,i
CC(O)(c1ccc(F)c(F)c1)c1nc(-c2cnc3ccccc3c2)cs1 (configuration not stated),i,?,-24%,?
O=C(NNc1nc2c(F)cccc2s1)C1COc2ccccc2O1 (configuration not stated),i,-12%[0.397 µM],2%,i
O=C(NCc1ccc(C(F)(F)F)cc1)c1ccc(-c2ccc(F)c(F)c2)c2ccoc12,i,-3%,9%,i
CC(=O)c1ccc(-n2c(=O)[nH]c(=O)c3c(N)c(C(=O)c4ccc(Cl)cc4)sc32)cc1,i,4%,4%,i
CN(c1ccccc1C(=O)Nc1cccc([N+](=O)[O-])c1)S(=O)(=O)c1ccccc1,i,22µM*,2%,i
CCCOc1ccc(NC(=O)CC2C(=O)OCC3CCCCN32)cc1 (configuration not stated),i,35µM*,3%,i
COC(=O)c1ccc(OCC2c3cc(OC)c(OC)cc3CCN2C(=O)c2ccc(OC)cc2)cc1 (configuration not stated),i,35µM*,12%,?
Cc1cc(C(=O)N/N=C/c2ccc(OCc3ccccc3)cc2)c(C)o1,?,13µM*,2%,i
O=C(O)c1cc2c(s1)-c1ccccc1OC2,i,32µM*,-4%,i
c1ccc(Cn2c(-c3ccccc3)nc3nc4ccccc4nc32)cc1,i,24%,2%,i
Cc1cc(C)cc(N(CC(=O)NC2CCCCC2)C(=O)c2ccc(C)s2)c1,i,2%,-2%,i
CC1(C(=O)OCC(=O)NCc2ccc(Cl)cc2)CC1(Cl)Cl (configuration not stated),i,14µM*,10%,/
Nc1cccc(C(=O)Nc2ccccc2Cl)c1,i,20%,-1%,i
